The source of these data is PubChem BioAssay (NCATS).

Records with an inconclusive call do not appear. A number with no mark means an inactive call. Activity calls are given as the source filed them. Calls follow the shape of the dose curve; as a rule, active = well fitted curve in the direction sought with a large enough effect; inconclusive = small, poorly fitted or top-dose-only effect, or another doubt; inactive = no such curve, though single readings can be large; an effect the other way counts as inactive or inconclusive.

Assay [1] concerns the target ATP-dependent 6-phosphofructokinase (Trypanosoma brucei brucei) (UniProt O15648). Kind of assay: qHTS Assay to Find Inhibitors of T. brucei phosphofructokinase: hit validation (AID 492961).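 Also: luminescence reports ADP formed as PFK phosphorylates fructose-6-phosphate with ATP; % is scaled to controls: 0 for no effect and ±100 for the full control effect.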 The method in brief: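 Compounds titrated; %activity normalized to 0x and 1x enzyme controls, curve-fitted. Readout: ADP-Glo luminescence after 45 min room-temperature reaction of 1.25 nM PFK, 0.1 mM ATP, 0.5 mM F6P, pH 8.0.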
(Quantitative high-throughput screening tests each substance at several concentrations.)

Assay [2] in a line: qHTS profiling for inhibitors of Plasmodium falciparum proliferation (AID 504749). Also: potency is read from the fitted curve at half-maximal effect.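 As to activity, negative = inhibition: 0% = DMSO vehicle and full inhibition = artemisinin control.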 As to all read-outs here: nearly all actives have a fitted effect of over 60% in size. The note with it: P. falciparum in erythrocytes, SYBR Green DNA, 72 h; for activity, negative = inhibition: at 28.7 µM (top of the series). The method in brief: (§1)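 Each compound contacts P. falciparum-infected red blood cells for 72 h at 37 C; lysis buffer (Tris, EDTA, saponin, Triton X, SYBR Green I) is added and fluorescence measured next morning; values normalized to controls.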

The subject of assay [3] is 3D7. The assay is described as above. As to conditions: P. falciparum in erythrocytes, SYBR Green DNA, 72 h; series mostly up to 28.7 µM. The essentials: as §1
The subject of assay [4] is ATS189. The description is as above. The note with it: P. falciparum in erythrocytes, SYBR Green DNA, 72 h; series mostly up to 28.7 µM. The essentials: as §1
The test system of assay [5] is CP185. The description is as above. The note with it: P. falciparum in erythrocytes, SYBR Green DNA, 72 h; series mostly up to 28.7 µM. The method in brief: as §1
Assay [6] relates to CP191. The assay is described as above. The note with it: P. falciparum in erythrocytes, SYBR Green DNA, 72 h; series mostly up to 28.7 µM. The essentials: as §1
Assay [7] deals with CP192. The description is as above. As to conditions: P. falciparum in erythrocytes, SYBR Green DNA, 72 h; series mostly up to 28.7 µM. The method in brief:
as §1

Assay [8] has as its system CP194. The description is as above. The note with it: P. falciparum in erythrocytes, SYBR Green DNA, 72 h; series mostly up to 28.7 µM. The method in brief:
as §1

Assay [9] deals with CP211. The assay is described as above. The note with it: P. falciparum in erythrocytes, SYBR Green DNA, 72 h; series mostly up to 28.7 µM. The essentials:
as §1

For assay [10], the system named is CP217. Described as above. As to conditions: P. falciparum in erythrocytes, SYBR Green DNA, 72 h; series mostly up to 28.7 µM. The method in brief: as §1
Assay [11] has as its system CP238. The description is as above. The note with it: P. falciparum in erythrocytes, SYBR Green DNA, 72 h; series mostly up to 28.7 µM. The method in brief:
as §1

Assay [12] relates to CP252. Described as above. As to conditions: P. falciparum in erythrocytes, SYBR Green DNA, 72 h; series mostly up to 28.7 µM. The essentials: as §1
Assay [13] relates to CP262. The description is as above. The note with it: P. falciparum in erythrocytes, SYBR Green DNA, 72 h; series mostly up to 28.7 µM. The essentials:
as §1

Assay [14] has as its system CP265. The description is as above. As to conditions: P. falciparum in erythrocytes, SYBR Green DNA, 72 h; series mostly up to 28.7 µM. The essentials: as §1
For assay [15], the system named is CP269. Described as above. As to conditions: P. falciparum in erythrocytes, SYBR Green DNA, 72 h; series mostly up to 28.7 µM. The essentials:
as §1

Assay [16] deals with CP286. The description is as above. As to conditions: P. falciparum in erythrocytes, SYBR Green DNA, 72 h; series mostly up to 28.7 µM. The essentials:
as §1

In assay [17] the test system is CP329. The assay is described as above. As to conditions: P. falciparum in erythrocytes, SYBR Green DNA, 72 h; series mostly up to 28.7 µM. The essentials:
as §1

The subject of assay [18] is Dd2. Described as above. As to conditions: P. falciparum in erythrocytes, SYBR Green DNA, 72 h; series mostly up to 28.7 µM. The essentials:
as §1

For assay [19], the system named is ECU. Described as above. The note with it: P. falciparum in erythrocytes, SYBR Green DNA, 72 h; series mostly up to 28.7 µM. The method in brief: as §1
Assay [20] relates to FAB9. The assay is described as above. The note with it: P. falciparum in erythrocytes, SYBR Green DNA, 72 h; series mostly up to 28.7 µM. The essentials: as §1

Chain of ATP-dependent 6-phosphofructokinase (Trypanosoma brucei brucei) (O15648 whole entry, looked up): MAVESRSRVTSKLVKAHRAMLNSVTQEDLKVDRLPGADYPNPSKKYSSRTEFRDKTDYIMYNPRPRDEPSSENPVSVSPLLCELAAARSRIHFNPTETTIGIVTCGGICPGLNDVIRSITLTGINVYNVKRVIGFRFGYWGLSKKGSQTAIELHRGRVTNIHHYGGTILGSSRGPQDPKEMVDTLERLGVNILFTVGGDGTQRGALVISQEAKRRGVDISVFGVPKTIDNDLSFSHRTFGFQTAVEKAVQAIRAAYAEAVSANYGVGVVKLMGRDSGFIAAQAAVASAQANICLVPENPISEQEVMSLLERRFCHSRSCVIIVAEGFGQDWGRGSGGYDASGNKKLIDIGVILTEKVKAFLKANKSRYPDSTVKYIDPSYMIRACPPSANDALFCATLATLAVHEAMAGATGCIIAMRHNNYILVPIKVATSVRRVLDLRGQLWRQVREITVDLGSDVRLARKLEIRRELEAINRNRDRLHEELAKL

In the case of `Cc1ccc(/C=C2/C(=O)C3(C)CCC2C3(C)C)cc1` (centres undefined), the Potency entry in assay [1], in assay [3], in assay [4], in assay [5], in [6] and in assay [7] was “inactive” in each case. In addition, the Potency entry in assay [8], in assay [9], in assay [10], in [11], in assay [12] and in assay [13] was “inactive” throughout. Also, the Potency entry in [14], in [15], in assay [16], in assay [17], in assay [18] and in assay [19] was “inactive” each time. In addition, the Potency entry in assay [20] is “inactive”. For the same compound, the activity, negative = inhibition is 14.8% in assay [2] (parasite line A) and 12% in assay [2] (parasite line B).

Take `COC1CC2CCC(C)[C@](O)(O2)C(=O)C(=O)N2CCCCC2C(=O)OC(C(C)CC2CCC(O)C(OC)C2)CC(=O)C(C)/C=C(/C)C(O)C(OC)C(=O)C(C)CC(C)C=CC=C/C=C\1C` (some centres undefined): the Potency result in assay [1] and in assay [13] was “inactive” throughout. Further, the Potency is 3.55 µM (active) in assay [2] (parasite line A); 1.41 µM (active) in [2] (parasite line B); 2 µM (active) in [3]; 3.16 µM (active) in assay [4]; 4.47 µM (active) in [5]; 2.51 µM (active) in assay [6]. The Potency is 4.78 µM (active) in [7]; 3.38 µM (active) in [8]; 4.26 µM (active) in assay [9]; 3.55 µM (active) in assay [10]; 3.16 µM (active) in assay [11]; 2.51 µM (active) in assay [12]. For the same compound, the Potency was 2.82 µM (active) in [14]; 4.26 µM (active) in assay [15]; 4.47 µM (active) in assay [16]; 4.26 µM (active) in assay [17]; 1.58 µM (active) in [18]; 2 µM (active) in assay [19]. Besides, the Potency in assay [20] was 8.91 µM (active).

On to `Nc1nc(/C(=C/CC(=O)O)C(=O)NC2C(=O)N3C(C(=O)O)=CCSC23)cs1` (centres undefined), for which the Potency entry in assay [1], in [3], in [4], in assay [5], in assay [6] and in [7] was “inactive” in each case. Moreover, the Potency result in assay [8], in assay [9], in [10], in assay [11], in assay [12] and in assay [13] was “inactive” each time. The Potency entry in assay [14], in assay [15], in assay [16], in [17], in assay [18] and in assay [19] was “inactive” each time. For the same compound, the Potency result in assay [20] was “inactive”. Also, the activity, negative = inhibition in assay [2] (parasite line A) was -3.7%; in assay [2] (parasite line B), 3.34%.

In the case of `Cc1onc(-c2c(F)cccc2Cl)c1C(=O)NC1C(=O)N2C1SC(C)(C)C2C(=O)O` (centres undefined), the Potency entry in assay [1], in assay [3], in assay [4], in assay [5], in assay [6] and in assay [7] was “inactive” throughout. For the same compound, the Potency entry in assay [8], in assay [9], in [10], in assay [11], in [12] and in assay [13] was “inactive” in each case. Also, the Potency result in assay [14], in assay [16], in assay [17], in assay [18], in assay [19] and in assay [20] was “inactive” throughout. The activity, negative = inhibition is 3.14% in [2] (parasite line A) and -4.31% in [2] (parasite line B).

In the case of `CCCCCOC(=O)Nc1nc(=O)n(C2O[C@H](C)[C@@H](O)[C@@H]2O)cc1F` (some centres undefined), the Potency result in assay [1], in assay [3], in assay [4], in assay [5], in assay [7] and in assay [8] was “inactive” each time. The Potency entry in assay [9], in assay [10], in assay [11], in assay [12], in assay [13] and in [14] was “inactive” in each case. The Potency result in assay [15], in [16], in assay [17], in [18], in assay [19] and in assay [20] was “inactive” throughout. Also, the activity, negative = inhibition is -10.4% in [2] (parasite line A) and 12.5% in [2] (parasite line B). Also, the Potency in assay [6] was 8.91 µM (active).

With `Nc1nc(F)nc2c1ncn2[C@@H]1O[C@H](CO)[C@@H](O)[C@H]1O`, the Potency result in assay [1], in assay [3], in [4], in assay [5], in assay [6] and in assay [7] was “inactive” each time. Also, the Potency entry in [8], in assay [9], in [10], in assay [11], in [12] and in assay [13] was “inactive” throughout. For the same compound, the Potency result in assay [14], in assay [15], in assay [16], in [17], in assay [18] and in assay [19] was “inactive” each time. In addition, the Potency result in assay [20] was “inactive”. Besides, the activity, negative = inhibition is 9.43% in assay [2] (parasite line A) and 14.2% in assay [2] (parasite line B).

`Cn1cc(C(=O)[C@@H]2CCc3[nH]cnc3C2)c2ccccc21`: the Potency entry in assay [1], in assay [3], in [4], in assay [5], in assay [6] and in assay [7] was “inactive” each time. Also, the Potency entry in [8], in assay [9], in [10], in assay [11], in assay [12] and in [13] was “inactive” in each case. The Potency entry in assay [14], in assay [15], in [16], in [17], in assay [18] and in assay [19] was “inactive” in each case. Moreover, the Potency entry in [20] was “inactive”. In addition, the activity, negative = inhibition in assay [2] (parasite line A) is 5.71%; in assay [2] (parasite line B), 16.1%.

For `CCOC(=O)C(CCc1ccccc1)NC(C)C(=O)N1Cc2cc(OC)c(OC)cc2CC1C(=O)O` (centres undefined), the Potency result in [1], in [3], in [4], in [5], in [6] and in assay [7] was “inactive” throughout. Further, the Potency result in assay [9], in assay [11], in assay [12], in assay [13], in [14] and in assay [15] was “inactive” in each case. Moreover, the Potency result in assay [16], in assay [17], in assay [18] and in [20] was “inactive” each time. Moreover, the activity, negative = inhibition in [2] (parasite line A) is -6.17%; in [2] (parasite line B), -28.7%. For the same compound, in assay [19], the Potency was 5.01 µM (active).

In the case of `C[C@]12CC[C@@H]3c4ccc(O)cc4CC[C@H]3[C@@H]1CCC2OC(=O)CCC1CCCC1` (some centres undefined), the Potency result in [1], in assay [4], in assay [5], in assay [6], in [7] and in assay [8] was “inactive” in each case. Also, the Potency result in [9], in assay [10], in assay [11], in [12], in assay [13] and in assay [14] was “inactive” throughout. In addition, the Potency result in [15], in [17], in assay [19] and in assay [20] was “inactive” in each case. Further, the activity, negative = inhibition was -2.55% in [2] (parasite line A) and -17% in assay [2] (parasite line B).

For the compound `CCN(CC)C(=O)[C@@]1(c2ccccc2)C[C@@H]1CN`, the Potency result in assay [1], in [3], in [4], in assay [5], in assay [6] and in assay [7] was “inactive” each time. Moreover, the Potency entry in assay [8], in [9], in assay [10], in [11], in assay [12] and in assay [13] was “inactive” in each case. For the same compound, the Potency result in [14], in [15], in [16], in [17], in assay [18] and in assay [19] was “inactive” throughout. Further, the Potency entry in assay [20] is “inactive”. Further, the activity, negative = inhibition in assay [2] (parasite line A) is 3.47%; in assay [2] (parasite line B), 2.1%.
